Legend:
Assay in all cases: universal protein binding microarray (PBM); transcription factors of Arabidopsis thaliana; high values mean tight binding
Details in all cases: protein: recombinant; tags: GST; chain copies: 2; dsDNA, one strand shown
GST-ANAC092(1-176) = target: T1, GST-ANAC092(1-176) (Arabidopsis thaliana, UniProt Q9FKA0 1-176)
T1 sequence: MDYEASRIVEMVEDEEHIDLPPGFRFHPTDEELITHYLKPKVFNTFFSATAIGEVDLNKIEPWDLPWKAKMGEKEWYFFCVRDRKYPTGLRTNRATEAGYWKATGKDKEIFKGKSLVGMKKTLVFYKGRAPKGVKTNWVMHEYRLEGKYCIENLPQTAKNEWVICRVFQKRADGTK
In short: (§1)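 Binding is expressed as the normalised enrichment score (E-score). Proteins carrying a GST tag, whether NAC-domain, full-length or DNA-binding-domain forms, were induced in cells, and zinc acetate was added for zinc-finger proteins. After purification on glutathione–Sepharose 4B and quantification by A280 or anti-GST western blot, each was applied in duplicate at 200 to 500 nM final to custom all-10-mer Agilent 4 × 180K arrays made double-stranded by primer extension. Gapped and ungapped 8-mers were scored.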

GST-NTL6(1-168) = GST-NTL6(1-168) (Arabidopsis thaliana, UniProt Q9SCK6 1-168)
In short: as §1

GST-ANAC019 NAC domain = target: T2, GST-ANAC019 NAC domain (Arabidopsis thaliana, UniProt Q9C932 14-162)
T2 sequence: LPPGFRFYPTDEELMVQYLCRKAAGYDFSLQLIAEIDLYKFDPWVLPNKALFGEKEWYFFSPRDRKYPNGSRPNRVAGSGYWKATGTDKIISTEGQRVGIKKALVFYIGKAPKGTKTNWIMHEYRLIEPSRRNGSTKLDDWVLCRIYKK
In short: as §1

GST-ANAC055(1-171) = target: T3, GST-ANAC055(1-171) (Arabidopsis thaliana, UniProt Q9LDY8 1-171)
T3 sequence: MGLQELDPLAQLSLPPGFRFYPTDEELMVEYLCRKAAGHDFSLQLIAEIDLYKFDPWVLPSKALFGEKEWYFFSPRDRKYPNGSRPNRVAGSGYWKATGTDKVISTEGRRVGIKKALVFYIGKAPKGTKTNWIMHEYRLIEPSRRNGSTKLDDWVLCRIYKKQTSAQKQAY
In short: as §1

GST-ATAF1 NAC domain = target: T4, GST-ATAF1 NAC domain (Arabidopsis thaliana, UniProt Q39013 7-158)
T4 sequence: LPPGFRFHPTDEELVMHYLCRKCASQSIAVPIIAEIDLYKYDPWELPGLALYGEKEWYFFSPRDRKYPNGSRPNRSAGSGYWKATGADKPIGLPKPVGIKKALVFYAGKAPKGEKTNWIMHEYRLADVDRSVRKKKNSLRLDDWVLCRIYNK
In short: as §1

[1] = target: T5, GST-ANAC092(1-285) full length (Arabidopsis thaliana, UniProt Q9FKA0 1-285)
T5 sequence: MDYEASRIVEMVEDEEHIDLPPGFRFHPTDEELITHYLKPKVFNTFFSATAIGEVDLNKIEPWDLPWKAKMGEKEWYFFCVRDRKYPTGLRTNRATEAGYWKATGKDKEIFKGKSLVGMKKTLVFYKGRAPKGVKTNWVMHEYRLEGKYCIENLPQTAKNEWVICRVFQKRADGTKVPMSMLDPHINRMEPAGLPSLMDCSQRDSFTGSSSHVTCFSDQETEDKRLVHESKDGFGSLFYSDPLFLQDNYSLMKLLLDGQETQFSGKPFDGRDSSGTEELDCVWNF
In short: as §1

GST-NAP(1-166) = target: T6, GST-NAP(1-166) (Arabidopsis thaliana, UniProt O49255 1-166)
T6 sequence: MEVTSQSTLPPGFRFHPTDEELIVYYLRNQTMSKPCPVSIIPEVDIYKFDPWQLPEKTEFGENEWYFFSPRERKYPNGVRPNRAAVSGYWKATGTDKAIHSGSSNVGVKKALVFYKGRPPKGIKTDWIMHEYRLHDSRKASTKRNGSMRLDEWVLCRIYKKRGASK
In short: as §1

GST-NST2(1-184) = target: T7, GST-NST2(1-184) (Arabidopsis thaliana, UniProt Q9M274 1-184)
T7 sequence: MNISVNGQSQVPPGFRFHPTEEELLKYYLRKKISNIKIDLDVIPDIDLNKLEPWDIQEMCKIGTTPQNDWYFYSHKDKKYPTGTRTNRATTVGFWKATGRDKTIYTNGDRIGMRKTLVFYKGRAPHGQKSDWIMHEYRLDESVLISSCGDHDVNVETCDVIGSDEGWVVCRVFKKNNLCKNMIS
In short: as §1

GST-NTL8 NAC domain = target: T8, GST-NTL8 NAC domain (Arabidopsis thaliana, UniProt Q9XIN7 14-156)
T8 sequence: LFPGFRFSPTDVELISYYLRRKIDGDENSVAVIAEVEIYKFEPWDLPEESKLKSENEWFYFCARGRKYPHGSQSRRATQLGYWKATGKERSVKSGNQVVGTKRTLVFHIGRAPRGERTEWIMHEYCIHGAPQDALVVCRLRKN
In short: as §1

GST-SND1(1-203) = target: T9, GST-SND1(1-203) (Arabidopsis thaliana, UniProt Q9LPI7 1-203)
T9 sequence: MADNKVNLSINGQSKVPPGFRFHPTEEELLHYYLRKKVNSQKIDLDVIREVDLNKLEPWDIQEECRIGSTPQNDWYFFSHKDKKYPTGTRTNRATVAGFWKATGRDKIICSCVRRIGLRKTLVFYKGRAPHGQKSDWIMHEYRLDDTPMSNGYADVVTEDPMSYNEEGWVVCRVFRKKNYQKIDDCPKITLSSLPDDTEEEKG
In short: as §1

GST-VND3 NAC domain = target: T10, GST-VND3 NAC domain (Arabidopsis thaliana, UniProt Q9FH59 12-162)
T10 sequence: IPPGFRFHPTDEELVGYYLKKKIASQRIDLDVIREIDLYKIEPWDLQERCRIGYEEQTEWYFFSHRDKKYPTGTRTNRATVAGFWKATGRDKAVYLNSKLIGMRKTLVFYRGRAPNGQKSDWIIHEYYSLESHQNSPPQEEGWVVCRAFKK
In short: as §1

GST-VND7 NAC domain = target: T11, GST-VND7 NAC domain (Arabidopsis thaliana, UniProt Q9C8W9 9-158)
T11 sequence: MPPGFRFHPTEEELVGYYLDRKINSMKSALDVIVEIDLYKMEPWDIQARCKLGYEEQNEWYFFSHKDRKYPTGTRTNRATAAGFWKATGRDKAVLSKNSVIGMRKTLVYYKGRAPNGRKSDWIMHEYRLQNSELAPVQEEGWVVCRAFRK
In short: as §1

Sequence of GST-NTL6(1-168) (Q9SCK6 1-168): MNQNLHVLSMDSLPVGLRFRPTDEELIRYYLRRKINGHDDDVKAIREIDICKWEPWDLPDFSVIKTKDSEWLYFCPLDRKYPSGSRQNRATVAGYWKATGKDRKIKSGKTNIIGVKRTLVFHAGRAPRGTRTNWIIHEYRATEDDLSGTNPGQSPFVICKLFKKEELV

| Sequence | binding signal (GST-ANAC092(1-176)) [E-score] | binding signal (GST-NTL6(1-168)) [E-score] | binding signal (GST-ANAC019 NAC domain) [E-score] | binding signal (GST-ANAC055(1-171)) [E-score] | binding signal (GST-ATAF1 NAC domain) [E-score] | binding signal [1] [E-score] | binding signal (GST-NAP(1-166)) [E-score] | binding signal (GST-NST2(1-184)) [E-score] | binding signal (GST-NTL8 NAC domain) [E-score] | binding signal (GST-SND1(1-203)) [E-score] | binding signal (GST-VND3 NAC domain) [E-score] | binding signal (GST-VND7 NAC domain) [E-score] |
| --- | --- | --- | --- | --- | --- | --- | --- | --- | --- | --- | --- | --- |
| ACGTAATA | 0.425 | 0.176 | 0.351 | 0.375 | 0.276 | 0.434 | 0.346 | 0.298 | 0.142 | 0.387 | 0.377 | 0.273 |
| ACACACGC | 0.37 | 0.0666 | 0.169 | 0.199 | 0.135 | 0.423 | 0.0855 | 0.221 |  | 0.221 | 0.198 | 0.213 |
| ACGTATCT | 0.189 | 0.0824 | 0.425 | 0.38 | 0.334 | 0.306 | 0.393 | 0.189 |  | 0.14 | 0.393 | 0.313 |
| AACACGCT | 0.416 | 0.134 | 0.185 | 0.236 | 0.174 | 0.431 | 0.2 | 0.3 |  | 0.227 | 0.0943 | 0.142 |
| GCGTGTAA | 0.444 | 0.0655 | 0.297 | 0.222 | 0.201 | 0.438 | 0.155 | 0.275 |  | 0.347 | 0.246 | 0.2 |
| ACGCAAGT | 0.424 | 0.121 | 0.277 | 0.295 | 0.295 | 0.444 | 0.356 | 0.291 | 0.0671 | 0.406 | 0.375 | 0.366 |
| TAACGTGA | 0.42 | 0.0647 | 0.144 | 0.213 | 0.208 | 0.419 | 0.168 | 0.257 |  | 0.385 | 0.251 | 0.0561 |
| GTACGCTA | 0.428 | 0.0905 | 0.124 | 0.165 | 0.238 | 0.449 | 0.219 | 0.288 | 0.129 | 0.447 | 0.15 | 0.233 |
| ACGGAAAC | 0.325 | 0.205 | 0.412 | 0.388 | 0.209 | 0.345 | 0.305 | 0.242 | 0.243 | 0.191 | 0.349 | 0.361 |
| GCACGAAA | 0.401 | 0.0615 | 0.253 | 0.197 | 0.165 | 0.441 | 0.245 | 0.0864 | 0.0576 | 0.211 | 0.173 | 0.145 |
| AAGTAAGC | 0.284 | 0.404 | 0.104 | 0.158 | 0.199 | 0.358 | 0.0599 | 0.171 | 0.337 | 0.361 | 0.21 | 0.272 |
| GAAACGTA | 0.355 | 0.0734 | 0.241 | 0.219 | 0.224 | 0.411 | 0.223 | 0.212 | 0.288 | 0.435 | 0.332 | 0.268 |
| GCAAGGAA | 0.345 | 0.418 | 0.185 | 0.211 | 0.18 | 0.371 | 0.133 | 0.175 | 0.431 | 0.276 | 0.187 | 0.229 |
